Experimental data taken from PubChem BioAssay (NCATS).
Records with an inconclusive call do not appear. Where a call stands in place of a potency, no number is given. Calls of active or inactive are those of the source. Calls follow the shape of the dose curve; as a rule, active = well fitted curve in the direction sought with a large enough effect; inconclusive = small, poorly fitted or top-dose-only effect, or another doubt; inactive = no such curve, though single readings can be large; an effect the other way counts as inactive or inconclusive.

assay: qHTS for Inhibitors of Plasmodium falciparum (HB3) proliferation (AID 504318); also: nearly all actives have a fitted effect of over 60% in size; also: potency is read from the fitted curve at half-maximal effect; details: P. falciparum HB3 in erythrocytes, SYBR Green DNA, 72 h; series mostly up to 7.21 µM
Summary of the method: (§1)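 Erythrocytes infected with P. falciparum line (0.3% parasitemia, 2.5% hematocrit final) incubated with compounds 72 h at 37 °C, 5% CO2; SYBR Green lysis buffer added, fluorescence read next day. Normalized to 0.29 uM artemisinin and DMSO.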

Compound | Potency
CCN1C(=O)N[C@@H](c2cccc(C(F)(F)F)c2)C(C(C)=O)=C1C | inactive
C=CCN1C=C2C(=O)C(C)(OC(=O)C3CCCC3)C(=O)C(c3ccccc3)=C2C=C1CCCC(=O)OC (configuration not stated) | inactive
CC(=O)Nc1ccc(S(=O)(=O)N2CCc3nc(COc4ccccc4)c4c(c3C2)CO[C@@H](C)C4)cc1 | inactive
COC(=O)C1=C(C(=O)OC)[C@@H]2N(C)c3ccccc3[C@@]23C[C@@H](C(=O)OC)N(C(=O)COCc2ccccc2)C3=N1 | inactive
COC(=O)CCCC1=CC2=C(c3ccccc3)C(=O)C(C)(OC(=O)C3CCCC3)C(=O)C2=CN1C1CC1 (configuration not stated) | inactive
COC/C=C/C1=CC2=CC(=O)C(C)(OC(=O)c3cnc4ccccc4n3)C(=O)C2=CN1Cc1ccc(OC)cc1 (configuration not stated) | inactive
COC(=O)CCCC1=CC2=CC(=O)C(C)(OC(=O)c3cccs3)C(=O)C2=CN1c1cccc(C#N)c1 (configuration not stated) | inactive
CCCCC1=CC2=C(c3ccco3)C(=O)C(C)(OC(=O)c3ccc(OC)cc3)C(=O)C2=CN1CCCCO (configuration not stated) | inactive
COC(=O)C1=C(C)N(Cc2ccccc2)C(=O)N[C@H]1c1cccc(F)c1 | inactive
CCN1C(=O)N[C@@H](c2ccccc2)[C@H](C(C)=O)[C@H]1C | inactive
C=CCOC(=O)N[C@H](C(C(=O)OC)=C(C)NCc1ccccc1)c1cccc(F)c1 | inactive
CCN1C(=O)N[C@@H](c2ccccc2)C(C(=O)OC)=C1C | inactive
COc1cccc(CC(=O)N2CCc3nc(-c4ccccc4)c4c(c3C2)CO[C@@H](C)C4)c1 | inactive
COCCN1C(=O)N[C@@H](c2cccs2)C(C(C)=O)=C1C | inactive
CC[C@@H](C)CN1C(=O)N[C@@H](CCc2ccccc2)C(C(C)=O)=C1C | inactive
COC(=O)CCC(=O)OC1(C)C(=O)C2=CN(Cc3ccc4c(c3)OCO4)C(c3ccc(OC)cc3)=CC2=C(Br)C1=O (configuration not stated) | inactive
CCN1C(=O)N[C@@H](c2cccc(C(F)(F)F)c2)[C@@H](C(=O)OC)[C@H]1C | inactive
COCCN1C(=O)N[C@@H](c2cccc(C(F)(F)F)c2)[C@@H](C(=O)OC)[C@H]1C | inactive
CC1(C)O[C@@H](C(O)(c2cc(F)c(F)c(F)c2)c2cc(F)c(F)c(F)c2)[C@H](C(O)(c2cc(F)c(F)c(F)c2)c2cc(F)c(F)c(F)c2)O1 | 536 nM (active)
CCCCc1nc2c(c3c1C[C@H](C)OC3)CN(C(=O)NCc1ccco1)CC2 | inactive
C[C@H]1Cc2c(-c3ccccc3)nc3c(c2CO1)CN(C(=O)c1ccco1)CC3 | inactive

assay: qHTS for Inhibitors of Plasmodium falciparum (CP250) proliferation (AID 504320); details: P. falciparum CP250 in erythrocytes, SYBR Green DNA, 72 h; series mostly up to 6.7 µM
Summary of the method: as §1

Compound | Potency
CCOC(=O)CN1C(=O)N[C@@H](c2ccccc2)[C@H](C(=O)OC)[C@H]1C | inactive
COC(=O)C1=C(C(=O)OC)[C@@H]2N(C)c3ccccc3[C@@]23C[C@@H](C(=O)OC)N(C(=O)COCc2ccccc2)C3=N1 | inactive
COC(=O)CCCC1=CC2=CC(=O)C(C)(OC(=O)c3cccs3)C(=O)C2=CN1c1cccc(C#N)c1 (configuration not stated) | inactive
CCCCC1=CC2=C(c3ccco3)C(=O)C(C)(OC(=O)c3ccc(OC)cc3)C(=O)C2=CN1CCCCO (configuration not stated) | inactive
COC(=O)C1=C(C)N(Cc2ccccc2)C(=O)N[C@H]1c1cccc(F)c1 | inactive
COc1cccc(CC(=O)N2CCc3nc(-c4ccccc4)c4c(c3C2)CO[C@@H](C)C4)c1 | inactive
